# Experimental data as given in PubChem BioAssay AID720519 (National Center for Advancing Translational Sciences (NCATS), 2013).
# Records with an inconclusive call do not appear. A call without a number means that no potency is given here. Activity calls are given as the source filed them. Calls follow the shape of the dose curve; as a rule, active = well fitted activation curve with a large enough effect; inconclusive = small, poorly fitted or top-dose-only effect; inactive = flat fitted curve, though single readings scatter.
# Test: qHTS for Inhibitors of Cell Surface uPA Generation: Confirmatory Assay for Cherry-picked Compounds
# Details: cell surface uPA activity generation, qHTS confirmation; series mostly up to 115 µM
# In short: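 RAW 264.7 cells at 4000/well, incubated overnight, then treated with compounds. After 24 h at 37 C, viability was read by ATPlite luminescence. An increase in signal indicates blocked uPA-dependent LF entry.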
# Potency is read from the fitted curve at half-maximal effect.
row,SMILES,Potency
1,O=C(CNC(=O)N1CC(=O)Nc2ccccc21)Nc1cc(Cl)ccc1Cl,inactive
2,CCOC(=O)c1c(C)oc2ccc(OC(=O)COc3c(F)c(F)c(F)c(F)c3F)cc12,inactive
3,CCN(CC)CCCn1c2c(c(SCC(=O)Nc3cccc4ccccc34)nc1=O)CCC2,inactive
4,CCCCn1c(C2CCCCC2)nc2cc3[nH]c(=O)c(C(C)C)nc3cc21,inactive
5,CCN(CC)CC(=O)Nc1sc2c(c1C(=O)c1ccccc1OC)CCC2,10.4 µM (active)
6,COc1ccc(C(=O)NCCCN2CCOCC2)cc1,inactive
7,COC(=O)COc1cc2ccccc2cc1C(=O)Nc1ccccc1,inactive
8,O=C(NNC(=O)c1ccc2ccccc2c1)Nc1ccc(F)cc1,inactive
9,CN(C(=O)CCn1c(=S)oc2ccccc21)c1ccc(F)cc1,inactive
10,CC(C)C(=O)Nc1nnc(SCc2cccc(F)c2)s1,inactive
11,S=C(Nc1ccccc1Oc1ccccc1)NC1CCCC1,inactive
12,CC(=O)Nc1ccc(NC(=O)CCCCCN2C(=O)c3ccccc3C2=O)cc1,inactive
13,Cc1nc(SCC(=O)NCCN2C(=O)CSC2=O)nc(C)c1C,inactive
14,Cc1ccsc1/C=C(\C#N)C(=O)NC1CCS(=O)(=O)C1 (centres undefined),inactive
15,O=c1ccc(S(=O)(=O)N2CCCC2)c[nH]1,inactive
16,O=C(OCC(=O)N1CCOCC1)c1c(Cl)ccc(Cl)c1Cl,inactive
17,CCN(CC)S(=O)(=O)c1ccc(C(=O)Nc2cccc(C)c2)cc1,inactive
18,Cc1ccc(NC(=O)CC2OC(=O)c3ccccc32)cc1S(=O)(=O)N1CCOCC1 (centres undefined),inactive
19,Cc1ccc(NC(=O)CCCn2c(=S)[nH]c3ccsc3c2=O)cc1C,inactive
20,O=C(CN(c1ccccc1F)S(=O)(=O)c1ccccc1)Nc1ccc2c(c1)OCCO2,inactive

row,SMILES,Potency
1,CCOC(=O)C1=C(C)N(Cc2ccccc2)C(=O)NC1c1ccc(OC)cc1 (centres undefined),inactive
2,COc1ccc(N2CC(C(=O)Nc3nnc(SCCC4OCCO4)s3)CC2=O)cc1 (centres undefined),inactive
3,COc1ccc(S(=O)(=O)N2CCOCC2)cc1NC(=O)CN1C(=O)NC2(CCCC2)C1=O,inactive
4,COc1cc(NC(=S)NCCc2ccc(S(N)(=O)=O)cc2)c(OC)cc1Cl,inactive
5,CCNC(=S)NNC(=O)C(c1ccccc1)c1ccccc1,inactive
6,COc1ccc(CNCCC2(C(C)C)CCOC(C)(C)C2)cc1 (centres undefined),inactive
7,CC(C)Cn1cnc2c(N)nc3ccccc3c21,inactive
8,Cc1nn(CC(=O)OCC(=O)NC(C)c2ccccc2)c(C)c1[N+](=O)[O-] (centres undefined),inactive
9,COc1cc(CNCCc2ccccc2)cc(Br)c1OCC(=O)Nc1ccccc1C,inactive
10,Cn1nc(C(C)(C)C)c([N+](=O)[O-])c1C(=O)N1CCOCC1,inactive
11,CC1CC(C)CN(CCCNC(=O)CN2C(=O)CSc3ccc(S(=O)(=O)N4CCOCC4)cc32)C1 (centres undefined),inactive
12,O=C(COc1ccccc1F)NCC(c1ccc(F)cc1)N1CCOCC1 (centres undefined),inactive
13,COC(=O)[C@H](CC(C)C)N(Cc1ccccc1)S(=O)(=O)N(Cc1ccc(OC)cc1)[C@@H](CC(C)C)C(=O)OC,inactive
14,CCCCCCCCCOC(=O)C1N2C(=O)[C@@H](NC(=O)COc3ccccc3)[C@H]2SC1(C)C (some centres undefined),inactive
15,CC(=O)NCCc1cnc[nH]1,inactive
16,CN(CCC#N)C(=S)Nc1ccc(Oc2ccccc2)cc1,inactive
17,O=C(COC(=O)c1cc([N+](=O)[O-])ccc1NCCO)NCc1cccs1,inactive
18,Cc1ccc(-n2ncc(C(=O)NC3CC3)c2C2CCN(C(=O)OC(C)(C)C)CC2)cc1,inactive
19,Cc1cnc(C(=O)OCC(=O)Nc2ccc3c(c2)OCCO3)cn1,inactive
